Compound activity deposited in PubChem by SRMLSC.
A340 absorber: absorbance at 340 nm. compound absorbance at 340 nm, fold over control. fold change at 10 µM. 65,000 tested, under 10 active. AID 708;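 active = at 10 µM dose, initial 340 nm absorbance at least 2 fold that of control wells; inactive = change under 2 fold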;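 also: initial absorbance extrapolated from kinetic A340 decline of NADH oxidation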
Autofluor 339: intrinsic fluorescence of library compounds, ex339/em460 – biochemical, MLSMR library, data from DPM-DC assay, artefact control, profiling panel. 65,000 compounds, 5.5% hits. fluorescence fold increase at 10 µM. compound autofluorescence, ex339/em460 nm, NADH buffer; hits give high values; 1 = no-compound wells, NADH background. AID 709;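 active = at 10 µM, mean starting fluorescence two-fold or more over control wells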;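 also: signal is the first read of a kinetic run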
MK inhibit: inhibitors of Streptococcus pneumoniae mevalonate kinase; purified MK, PK/LDH-coupled NADH absorbance 340 nm; inhibition, % at 10 µM; 65,000 compounds, 0.48% hits;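 active = ranked among the strongest by inhibition in the single 10 µM screen, a fixed top-ranked set picked for dose follow-up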
NADH coupling: inhibition of NAD/NADH coupling enzymes, library profiling | IC50, µM (top dose mostly 10 µM) | 65,000 compounds, 0.02% hits | coupled PK/LDH NADH assays, four targets | AID 774;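 active = single-dose screening hits from any of four coupled enzyme assays that gave an IC50 when retested across doses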;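 also: the DPM-DC format reads NADH fluorescence rather than 340 nm absorbance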
DPM-DC inhibit: blocks S. pneumoniae diphosphomevalonate decarboxylase; purified DPM-DC, PK/LDH coupled NADH fluorescence; calls only at 10 µM; 65,000 compounds, 0.49% hits;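 active = the 320 compounds with the highest percent inhibition in the single-dose primary screen, excluding strongly autofluorescent ones, cut at about 32% in these data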;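 also: kinetic rate of NADH fluorescence loss reporting ADP formed by the decarboxylase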
PMK inhibit: S. pneumoniae PMK inhibition; inhibition, % at 10 µM; 65,000 compounds, 0.49% hits; AID 539; purified PMK, PK/LDH-coupled NADH absorbance 340 nm;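 active = top-ranked compounds by inhibition in the single 10 µM screen, taking a fixed number of the strongest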
A number is an active result; . = inactive; / = no result shown; + = active, no number; [ ] = another dose, or the depositor's remark. In the library only some 6.3% were active in any assay of this set; here they are far more common.

SMILES	A340 absorber	Autofluor 339	MK inhibit	NADH coupling	DPM-DC inhibit	PMK inhibit
CCOC(=O)c1cc2c(cn1)[nH]c1ccccc12	.	2.2	.	.	+[fluoresces]	.
C=CCn1c(O)c(C=Nc2ccc(OC)cc2C)c(=O)[nH]c1=O	.	.	.	.	.	.
O=c1[nH]c(=O)n(Cc2ccc(F)cc2)c(O)c1C=NCC1CCCO1 (stereo not given)	.	.	.	.	.	.
O=C(Cn1c2c(c(-c3ccccc3Cl)cc1=O)CCC2)N1CCC2(CC1)OCCO2	.	.	.	.	.	.
CCOC(=O)c1c(C)n(Cc2ccco2)c2ccc(OC)cc12	.	.	.	.	.	.
COc1cccc(-n2c(C)nc3ccccc3c2=O)c1	.	.	.	.	.	.
O=c1[nH]c(=O)n(-c2cccc(Cl)c2)c(O)c1C=NCCN1CCCCC1	.	.	.	.	.	.
O=c1c2ccccc2[se]n1-c1ccccc1	.	.	72	56µM	+	100
COCCOC(=O)c1c(N)n(Cc2ccco2)c2nc3ccccc3nc12	.	2.3	.	.	/	.
Cc1nn(Cc2ccccc2)c(C)c1C(=O)OCC(=O)Nc1ccccc1SCC#N	.	.	.	.	.	.
